Most compounds without a hit are left out; they make up all but 7.5% or so of the library.
NPC1 promoter act = activators of NPC1 promoter. Huh7 NPC1 promoter luciferase reporter, 24 h. actives 2.4% (n = 320,000). AID 485313. Potency, µM (top dose mostly 9.22 µM), without a hit: at the top dose activation, usual class: activators; also: % of control where 0% means no effect; nearly all actives have a fitted effect of over 60% in size
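Cells: Huh7 expressing luciferase under the NPC1 promoter, 1500/well. Seeded 2 h, compound added, incubated 24 h at 37 °C. Luciferase reagent, 10 min ambient, then luminescence.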
ELG1 genotox = induces genotoxicity in HEK293T cells with luciferase-tagged ELG1; HEK293T ELG1-luciferase reporter, luminescence, 16 h; Potency, µM (highest dose often 46 µM), for the others: top-dose activity change, positive = activation, actives largely listed as activators; actives 1.3% (n = 330,000); AID 504466; also: % of control where 0% means no effect; nearly all actives have a fitted effect of over 60% in size
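Reporter readout depends on ELG1 protein level, which increases with genetic stress. After 16 hr compound exposure at 37 °C, luciferase activity was quantified using ONE-Glo.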
KinaseGlo FLuc = Kinase-Glo luciferase inhibition (counter-screen) | AID 1379 | Potency, µM (titrated, usually from 38.3 µM), without a hit: at the highest dose activity change, negative = inhibition, actives largely listed as inhibitors | Q27757 | actives 0.28% (n = 200,000) | Kinase-Glo luciferase, ATP luminescence, 8 min; also: % is scaled to controls: 0 for no effect and ±100 for the full control effect; nearly all actives have a fitted effect of over 60% in size
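Compound is pinned into ATP-containing buffer (10 uM ATP, imidazole pH 7.2, 7 mM MgCl2). Kinase-Glo luciferase reagent is then added. Light output is recorded following an 8-min room-temperature incubation.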
FLuc modulator = inhibits or activates purified firefly luciferase, miR-21 counter-screen; actives 6.9% (n = 360,000); Potency, µM (highest dose often 57.5 µM), for inactives: top-dose activity change, negative = inhibition, actives largely listed as inhibitors; P08659; purified FLuc, Km substrates, luminescence inhibition; AID 588342;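 also: plate controls were vehicle for no effect and reference inhibitor for full effect; nearly all actives have a fitted effect of over 55% in size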
Target sequence (P08659 whole entry, looked up): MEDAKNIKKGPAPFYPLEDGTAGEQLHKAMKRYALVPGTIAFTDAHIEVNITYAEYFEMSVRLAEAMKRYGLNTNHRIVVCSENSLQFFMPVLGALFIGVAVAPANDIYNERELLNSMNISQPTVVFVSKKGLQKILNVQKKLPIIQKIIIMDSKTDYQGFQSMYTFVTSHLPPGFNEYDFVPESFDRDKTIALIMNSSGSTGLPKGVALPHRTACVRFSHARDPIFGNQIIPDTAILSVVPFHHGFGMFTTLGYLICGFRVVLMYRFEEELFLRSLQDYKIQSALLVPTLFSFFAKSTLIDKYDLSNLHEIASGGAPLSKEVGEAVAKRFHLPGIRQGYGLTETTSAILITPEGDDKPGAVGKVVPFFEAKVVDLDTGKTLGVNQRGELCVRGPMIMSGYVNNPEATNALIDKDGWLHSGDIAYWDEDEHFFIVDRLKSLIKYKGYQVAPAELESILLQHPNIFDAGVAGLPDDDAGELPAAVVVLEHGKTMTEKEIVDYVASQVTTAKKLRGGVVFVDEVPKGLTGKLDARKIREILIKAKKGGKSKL
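Purified P. pyralis luciferase, 10 nM final, with Km-level 10 uM D-luciferin and 10 uM ATP in 50 mM Tris acetate pH 7.5, 10 mM Mg acetate, 0.01% Tween-20, 0.05% BSA; 6-point qHTS titration about 60 µM downward; luminescence read.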
SMN2 splice up = SMN2 splice variant enhancement. HEK293 SMN2-luciferase splicing reporter, luminescence, 30-36 h. AID 1458. actives 2.8% (n = 210,000). Potency, µM (top dose mostly 46.1 µM), for the others: at the highest dose activity change, positive = activation, most hits filed as activators; also: % of control where 0% means no effect; nearly all actives have a fitted effect of over 55% in size
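HEK293 cells carry an SMN2 minigene-luciferase reporter in which exon 7 inclusion puts luciferase in frame. Cells were seeded at 2000 cells/well, attached for 10-12 hours, then exposed to compounds for 30-36 hours at 37C before ONE-Glo luminescence.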
Rab9 promoter act = Rab9 promoter activation; Huh7 Rab9 promoter-luciferase reporter, luminescence, 24 h; Potency, µM (titrated, usually from 9.22 µM), without a hit: top-dose activation, negative = inhibition, hits mostly activators; actives 2.8% (n = 320,000); AID 485297; also: % of control where 0% means no effect; nearly all actives have a fitted effect of over 60% in size
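Rab9 promoter-driven luciferase in stably transfected Huh7 cells; 1500 cells/well rested 2 h, exposed to compound in DMSO for 24 h at 37 °C, 5% CO2. Luminescence read 10 min after adding luciferase reagent at ambient temperature.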
* marks the source's active call; other numbers are inactive results; ? = inconclusive; · = no result shown; [ ] = dose if it differs, or a comment. Calls follow the shape of the dose curve; as a rule, active = well fitted curve in the direction sought with a large enough effect; inconclusive = small, poorly fitted or top-dose-only effect, or another doubt; inactive = no such curve, though single readings can be large; an effect the other way counts as inactive or inconclusive. Potency is read from the fitted curve at half-maximal effect.

SMILES	NPC1 promoter act	ELG1 genotox	KinaseGlo FLuc	FLuc modulator	SMN2 splice up	Rab9 promoter act
Cc1ccsc1/C=N/Nc1ccc(C(=O)O)cc1	?	?	·	0.269µM*	·	?
Nc1c2c(nc3sc4c(c13)CCCCC4)CCCCC2	1.41µM*	?	-3.1%	1.69µM*	?	1.58µM*
CCS(=O)(=O)c1ccccc1C(=O)N1CCN(c2nc3ccccc3s2)CC1	·	·	·	-4.3%	·	·
O=C(NNc1nc(-c2ccc(Cl)cc2)cs1)c1ccco1	13.6%	1.0%	0.7%	23.9µM*	19.0%	24.9%
CN(CC(=O)Nc1cccc(S(=O)(=O)NC2=NCCC2)c1)Cc1ccccc1Cl	2.0%	-0.2%	·	-0.8%	·	3.0%
COc1ccc2c(c1)c1c(c(=O)n(-c3ccc(OC)c(OC)c3)c(=O)n1Cc1ccc(F)cc1)n2C	·	·	·	-0.8%	·	·
COc1ccc(OC)c(/C=N/NC(=O)c2cc3c(OC)cccc3[nH]2)c1	8.2%	-3.7%	·	?	·	3.2%
CCn1ncc(/C=N\NC(=O)c2csc3ccccc23)c1C	-9.9%	?	8.4%	10.7µM*	23.2%	-7.7%
C=CCN1C(=O)S/C(=C\c2ccc3c(c2)n(C)c(=O)n3C)C1=O	9.1%	?	-2.5%	-13.0%	?	20.7%
COc1ccc(Br)cc1C1Nc2cccc3cccc(c23)N1	?	?	·	-19.6%	·	22.5%
CCCCN(C)c1nnc(NC(=O)Nc2cccc(C(C)=O)c2)s1	·	·	·	-9.4%	·	·
COc1ccc(-c2csc(NC(=O)c3ccoc3C)n2)cc1	?	?	0.8%	12µM*	13.8%	?
CCC(C)c1ccc(NC(=O)c2cccs2)cc1 (stereo unspecified)	0.398µM*	0.731µM*	-15.3%	0.675µM*	7.94µM*	0.447µM*
Cc1cc(O)c(CN2CCN(c3ccc(F)cc3)CC2)c2oc(=O)cc(C)c12	·	·	·	-5.8%	·	·
O=C1c2ccccc2C(=O)N1CCSc1nncs1	-2.5%	4.6%	5.8%	-11.9%	-5.0%	-4.1%
CCN1CCN(Cc2ccc(NC(=O)c3cc(NC(=O)C(=O)c4c[nH]c5ccccc45)cc(OC)c3)cc2C(F)(F)F)CC1	-5.0%	-16.1%	·	9.53µM*	·	-3.7%
O=c1oc2c(CN3CCN(CCO)CC3)c(O)ccc2cc1-c1ccccc1	·	·	·	-9.7%	·	·
CCN(CC)c1ccc(C2Nc3cccc4cccc(c34)N2)c(O)c1	?	9.7%	3.2%	16.9µM*	0.2%	?
CCC(C(=O)Nc1ccc(C(=O)OC)cc1)n1nc(-c2ccc(C)cc2)c2c(c1=O)CCCC2 (stereo unspecified)	·	·	·	-0.8%	-15.4%	·
Nn1c(SCc2cccc(F)c2)nnc1-c1cccnc1	1.2%	4.6%	·	3.1%	·	9.7%
CCc1ccc2oc(-c3cc(N)cc(C)c3O)nc2c1	6.3%	?	-5.7%	?	?	?
CCc1ccc(CNC(=O)CN2C(=O)CCn3nc(-c4cn(C)c5ccccc45)cc32)cc1	·	·	·	-13.1%	·	·
CN(C)CCNC(=O)C(=O)C1C(=O)Nc2ccccc21 (stereo unspecified)	-0.2%	-2.2%	-1.8%	-0.1%	2.8%	9.2%
O=C(Nc1ccc(Cl)cc1)c1cccs1	·	·	-7.0%	12µM*	23.4%	·
COc1ccc(OC)c(NC(=O)CSc2ccnc(=O)[nH]2)c1	·	·	·	7.0%	·	·
SMILES	NPC1 promoter act	ELG1 genotox	KinaseGlo FLuc	FLuc modulator	SMN2 splice up	Rab9 promoter act
Cc1c(Cl)ccc2sc(NC(=O)c3ccco3)nc12	2.82µM*	?	·	5.36µM*	·	3.98µM*
CN(C1CCCCC1)S(=O)(=O)c1ccc(S(=O)(=O)N(CC(=O)Nc2ccccc2)C2CC2)cc1	1.1%	-7.9%	·	-1.5%	·	-2.5%
CCOc1ccc(-n2cc(-c3ccccc3)c3c(NCCc4ccccc4)ncnc32)cc1	·	·	·	1.9%	·	·
CCOC(=O)c1ccc(NC2=CC(c3ccc(F)cc3)N(c3ccc(C(=O)OCC)cc3)C2=O)cc1 (stereo unspecified)	·	·	·	0.4%	1.6%	·
O=C(Nc1ccc(S(=O)(=O)N2CCCCCC2)cc1)c1ccco1	21.4%	?	-2.0%	?	?	?
CCOC(=O)[C@H]1[C@H]2COc3cc(OC)ccc3[C@@H]2N2C(=O)N(c3ccc(Cl)cc3)C(=O)[C@@]12C	-4.4%	-2.6%	·	0.7%	·	-2.7%
O=C(N/N=C/c1ccc(Br)cc1)c1ccc(F)cc1	?	?	-1.7%	6.01µM*	12.6µM*	24.2%
CCc1nc2oc3ccccc3c(=O)c2c(=O)n1-c1ccc(C)cc1	16.2%	?	·	16.9µM*	·	23.3%
Cc1cc(OCc2cc(C(=O)N(C)C3CCOCC3)no2)cc(C)c1Cl	3.55µM*	18.4%	·	21.3µM*	·	3.98µM*
COc1cc(CNc2ccc(C)c(C)c2)cc(OC)c1OC	-34.9%	17.3%	1.2%	-13.8%	-1.7%	-11.7%
Cc1c(CCC(=O)N2CCC(C(=O)NCCCCCC(=O)O)CC2)c(=O)oc2cc3oc4c(c3cc12)CCCC4	-3.1%	9.5%	·	13.5µM*	·	-39.1%
Fc1ccc(C2=Nn3c(nnc3-c3n[nH]c4c3CCC4)SC2)cc1	-1.5%	18.4µM*	-6.3%	1.1%	20µM*	-3.8%
Cc1ccc(NC(=O)C(=O)C2C(=O)Nc3ccccc32)cc1 (stereo unspecified)	?	?	·	12µM*	·	?
COC(=O)c1ccc(CSc2nc3ccccc3s2)o1	?	16.4µM*	0.8%	16.9µM*	?	?
COc1ccc(N=C2NC(=O)S/C2=C\c2ccc(N(C)C)cc2)cc1	?	?	-2.8%	21.3µM*	?	?
COc1cc(/C=N/NC(=O)c2cccc([N+](=O)[O-])c2)ccc1O	-1.0%	0.2%	6.0%	-16.6%	6.2%	8.4%
COc1cccc2c1Oc1ncccc1N(C(=O)CCC(=O)NCCC(C)C)C2	·	·	·	-2.0%	·	·
CC(=O)N(C)c1nnc(-c2ccccn2)s1	27.5%	?	-12.9%	?	20µM*	15.0%
Cc1cc(NC(=O)Nc2ccccc2Cl)no1	19.3%	7.5%	·	15.1µM*	·	27.7%
CCS(=O)(=O)c1ccc2oc(Nc3cccc(OC)c3)nc2c1	9.6%	7.1%	-8.5%	16.9µM*	17.0%	?
CCCN(CCC)CCCNC(=O)C1CCN(c2nc3ccc(CC)cc3s2)CC1	·	·	·	12µM*	27.9%	·
Cc1cccc(C(=O)NCC(c2ccc3c(c2)OCO3)N2CCOCC2)c1 (stereo unspecified)	·	·	·	-4.6%	·	·
O=C(Cn1sc2ccccc2c1=O)NC12CC3CC(CC(C3)C1)C2	13.3%	1.0%	-1.1%	7.57µM*	-16.0%	14.1%
COc1cc(/C=N/NC(=O)CCC(=O)Nc2ccc(C)cc2)ccc1O	-2.0%	0.2%	3.1%	-17.8%	-33.7%	13.1%
CC(=O)Nc1ccc(C(=O)NCCc2ccccc2)cc1	?	?	0.9%	?	15.8µM*	?
